Inconclusive results are not listed. Activity calls are given as the source filed them. Calls come from the whole dose curve; as a rule, active = well fitted cell-killing curve with a large enough effect; inconclusive = small, poorly fitted or top-dose-only effect, or effect the other way; inactive = flat fitted curve, though single readings scatter.
Key:
Experiment in all cases: Primary qHTS to identify gynecologic anti-cancer compounds using libraries of approved drugs and bioactive compounds (AID 1345084); note: nearly all actives have a fitted effect of over 55% in size
C33A = details: Gynecologic cancer cell panel viability, ATPlite luminescence, 48 h; series mostly up to 57.5 µM
How it was run: (§1)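 ATP-based viability (ATPlite), 1,000 cells/well, 16 h pre-incubation, 48 h compound at 37 C, 5% CO2, 15 min RT before read.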

CAOV3 = details: Gynecologic cancer cell panel viability, ATPlite luminescence, 48 h; series mostly up to 57.5 µM
How it was run: as §1

CASKI = details: Gynecologic cancer cell panel viability, ATPlite luminescence, 48 h; series mostly up to 57.5 µM
How it was run: as §1

Es-2 = details: Gynecologic cancer cell panel viability, ATPlite luminescence, 48 h; series mostly up to 57.5 µM
How it was run: as §1

HeLa = details: Gynecologic cancer cell panel viability, ATPlite luminescence, 48 h; series mostly up to 57.5 µM
How it was run: as §1

Hek293T = details: Gynecologic cancer cell panel viability, ATPlite luminescence, 48 h, control line for the selectivity index; series mostly up to 57.5 µM
How it was run: as §1

JEG-3 = details: Gynecologic cancer cell panel viability, ATPlite luminescence, 48 h; series mostly up to 57.5 µM
How it was run: as §1

OV90 = details: Gynecologic cancer cell panel viability, ATPlite luminescence, 48 h; series mostly up to 57.5 µM
How it was run: as §1

PA-1 = details: Gynecologic cancer cell panel viability, ATPlite luminescence, 48 h; series mostly up to 57.5 µM
How it was run: as §1

SKOV3 = details: Gynecologic cancer cell panel viability, ATPlite luminescence, 48 h; series mostly up to 57.5 µM
How it was run: as §1

Tov-21-G = details: Gynecologic cancer cell panel viability, ATPlite luminescence, 48 h; series mostly up to 57.5 µM
How it was run: as §1

Tov112D = details: Gynecologic cancer cell panel viability, ATPlite luminescence, 48 h; series mostly up to 57.5 µM
How it was run: as §1

Measured: Potency

CCCOC(c1cc2nccc(C(=O)O)c2[nH]1)c1ccccc1Cl (stereo not given)
inactive: all assays above

C=C1CCC2C(C)(C)C(O)CCC2(C)C1CCC(C)CCO (stereo not given)
inactive: all assays above

C=C1CCC2C(C)(C(=O)O)CCCC2(C)C1CC/C(=C\CO)CO (stereo not given)
inactive: all assays above

N#Cc1ccc2[nH]cc(CCCCN3CCN(c4ccc5oc(C(N)=O)cc5c4)CC3)c2c1
inactive: all assays above

CC1(C)CC[C@]2(C(=O)O[C@@H]3O[C@H](CO)[C@@H](O)[C@H](O)[C@H]3O)CC[C@]3(C)C(=CCC4[C@@]5(C)C[C@@H](O)[C@H](O)C(C)(C)C5[C@H](O)C[C@]43C)[C@@H]2[C@@H]1O (stereo not given in full)
inactive: all assays above

CC1(C)CC2=C3C=CC4C5(C)CCC(O)C(C)(C)C5CCC4(C)C3(C)CCC2(C)C(O)C1 (stereo not given)
inactive: all assays above

CC(C)=CCC/C(C)=C/CO[C@@H]1O[C@H](CO)[C@@H](OC(=O)/C=C/c2ccc(O)cc2)[C@H](O[C@@H]2O[C@@H](C)[C@H](O)[C@@H](O)[C@H]2O)[C@H]1O
inactive: all assays above

CC1(C)CC2C(O)c3cocc3CC(C)(O)C2C1 (stereo not given)
inactive: all assays above

C=C1C(=O)O[C@@H]2C[C@H](C)[C@@]3(O)C=C(C(C)=O)[C@]4(CC3C[C@H]12)C(=O)O[C@H]1C[C@@H](C)C(CCC(C)=O)=CC[C@H]14 (stereo not given in full)
inactive: all assays above

CC1(C)CC[C@]2(C(=O)O[C@@H]3O[C@H](CO)[C@@H](O)[C@H](O)[C@H]3O)CC[C@]3(C)C(=CCC4[C@@]5(C)C[C@@H](O)[C@H](O)[C@](C)(C=O)C5CC[C@]43C)[C@@H]2[C@@H]1O (stereo not given in full)
inactive: all assays above

CCCN1CCN(c2ccc(C(=O)NC3(C(=O)NCC#N)CCCCC3)cc2)CC1
inactive: all assays above

CC1CC(=O)C2=C(CCC3(O)C(O)c4c(O)cccc4C(=O)C23O)C1 (stereo not given)
inactive: all assays above

CCc1cc(CN2CC(C(=O)O)C2)sc1-c1noc(-c2ccc(Oc3ccccc3)cc2)n1
inactive: all assays above

CC(C)(C)c1cc(Br)cc([C@H](CC(=O)O)NC(=O)CNC(=O)c2cc(O)cc(NC3=NCC(O)CN3)c2)c1 (stereo not given in full)
inactive: all assays above

COc1cc(Nc2nc3ccccc3nc2NS(=O)(=O)c2ccc(NC(=O)c3ccc(OC)c(C)c3)cc2)cc(OC)c1
inactive: all assays above

Source: PubChem BioAssay (NCATS)
